# Data published in PubChem BioAssay (NCATS).
# Records with an inconclusive call do not appear. Values without a mark were called inactive. Active and inactive are the calls of the source. The call rests on the fitted dose curve; in most records, active means well fitted inhibition curve with a large enough effect; inconclusive means small, poorly fitted or top-dose-only effect; inactive means flat fitted curve, though single readings scatter.
# Assays:
# Test in all cases: Cytotoxic Profiling of Annotated Libraries Using Quantitative High-Throughput Screening (AID 1296008); further: nearly all actives have a fitted effect of over 60% in size
# Details in all cases: Five cell lines viability, CellTiter-Glo ATP luminescence, 48-72 h; max response: hits give low values
# HaCat = tested on: HaCat
# How it was run: (§1)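 Cytotoxicity was measured as CellTiter-Glo ATP luminescence, read after 10 min at room temperature. Compound treatment of the cells lasted 48 or 72 hr at 37 degrees Celsius in a qHTS format.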
# KB-3-1 = tested on: KB-3-1
# How it was run: as §1
# NIH3T3 = tested on: NIH3T3
# How it was run: as §1
# On the % scale 0 is the no-effect control and ±100 the full control effect; potency means the concentration at half of the fitted maximal effect.
smiles,measurement,setting,value
C#CCN(Cc1cc2c(=O)n(C)c(CN3CCN(C)CC3)nc2cc1Cl)c1ccc(C(=O)NCc2cccnc2)cc1,Potency,HaCat,0.0073 µM (active)
same,Potency,KB-3-1,0.0411 µM (active)
same,max response,NIH3T3,-114%
CC1(C)CC[C@]2(CO[C@@H]3O[C@H](CO)[C@@H](O)[C@H](O)[C@H]3O)[C@@H](O)C[C@]3(C)C(=CCC4[C@@]5(C)CC[C@H](O[C@@H]6O[C@H](CO[C@@H]7O[C@H](CO[C@@H]8OC[C@@H](O)[C@H](O)[C@H]8O)[C@@H](O)[C@H](O)[C@H]7O)[C@@H](O)[C@H](O)[C@H]6O)C(C)(C)C5CC[C@]43C)[C@@H]2C1 (stereo partly specified),max response,HaCat,-32.8%
same,max response,KB-3-1,-2.27%
same,max response,NIH3T3,-21.6%
CN(C)C/C=C/C(=O)Nc1cccc(C(=O)Nc2cccc(Nc3ncc(Cl)c(-c4c[nH]c5ccccc45)n3)c2)c1,Potency,HaCat,4.61 µM (active)
same,Potency,KB-3-1,1.03 µM (active)
same,Potency,NIH3T3,4.11 µM (active)
CC1=C(C(=O)O)/C(=C\CO[C@@H]2O[C@H](CO)[C@@H](O)[C@H](O)[C@H]2O)C(OC(=O)/C=C/c2ccc(O)cc2)C1 (stereo partly specified),max response,HaCat,-26%
same,max response,KB-3-1,8.61%
same,max response,NIH3T3,-19.1%
Cc1nc([C@](C)(O)CO)sc1-c1cnc(N)c(O[C@H](C)c2cc(F)ccc2-n2nccn2)c1,Potency,HaCat,14.6 µM (active)
same,Potency,KB-3-1,18.4 µM (active)
same,Potency,NIH3T3,2.06 µM (active)
COC(=O)CCC(=O)OC[C@]1(C)CCC[C@@]2(C)C3CC[C@]4(C)C=CC3(CCC12)C4 (stereo partly specified),max response,HaCat,1.33%
same,max response,KB-3-1,2.37%
same,max response,NIH3T3,-0.0416%
Cc1cc(Cl)ccc1COc1ccnn1-c1cc(C(=O)O)ccn1,max response,HaCat,-5.14%
same,outcome,KB-3-1,inactive
same,max response,NIH3T3,0.276%
CC(O)CCC1C(CO[C@@H]2O[C@H](CO)[C@@H](O)[C@H](O)[C@H]2O)CC(O)CC1(C)C (stereo partly specified),max response,HaCat,-5.9%
same,max response,KB-3-1,8.38%
same,max response,NIH3T3,-8.75%
CC[C@H](NC(=O)[C@H](CS(=O)(=O)CC1CC1)N[C@@H](c1ccc(F)cc1)C(F)(F)F)C(=O)C(=O)NC1CC1,max response,HaCat,-1.21%
same,max response,KB-3-1,3.82%
same,max response,NIH3T3,-16%
Cc1cc(Nc2nc(NC(C)c3ncc(F)cn3)ncc2Cl)n[nH]1 (stereo unspecified),max response,HaCat,0.354%
same,outcome,KB-3-1,inactive
same,max response,NIH3T3,-5.45%
COc1ccc(CCO[C@@H]2O[C@H](CO[C@@H]3OC[C@H](O)[C@H](O)[C@H]3O)[C@@H](O)[C@H](O)[C@H]2O)cc1,max response,HaCat,-19%
same,max response,KB-3-1,4%
same,max response,NIH3T3,-5.95%
CC(C)=CCCC1(C)C=Cc2c(c(C)cc3c2[nH]c2ccccc23)O1 (stereo unspecified),max response,HaCat,3.9%
same,max response,KB-3-1,6.53%
same,max response,NIH3T3,-4.99%
CC1(C)CC[C@]2(C(=O)O[C@@H]3O[C@H](CO)[C@@H](O)[C@H](O)[C@H]3O)CC[C@]3(C)C(=CCC4[C@@]5(C)C[C@@H](O)[C@H](O)[C@](C)(C(=O)O)C5CC[C@]43C)C2C1O (stereo partly specified),max response,HaCat,1.77%
same,max response,KB-3-1,-4.21%
same,max response,NIH3T3,-9.14%
CCCOc1ccc(-c2nc(OC)c3ccccc3n2)cc1,max response,HaCat,-0.801%
same,outcome,KB-3-1,inactive
same,max response,NIH3T3,1.75%
CC(=O)O[C@@H]1[C@@H](O)[C@H](C)O[C@@H](O[C@H]2[C@@H]3C=CO[C@@H](O[C@@H]4O[C@H](CO)[C@@H](O)[C@H](O)[C@H]4O)[C@@H]3[C@@]3(CO)O[C@@H]23)[C@@H]1OC(=O)/C=C/c1ccccc1,max response,HaCat,-6.78%
same,max response,KB-3-1,-1.35%
same,max response,NIH3T3,-1.99%
C=C[C@@](C)(O)CC/C=C(\C)C(=O)O[C@@H]1[C@@H]2O[C@]2(C)[C@H]2[C@H](O[C@@H]3O[C@H](CO)[C@@H](O)[C@H](O)[C@H]3O)OC=C[C@@]12O,max response,HaCat,-5.52%
same,max response,KB-3-1,-1.11%
same,max response,NIH3T3,1.5%
C[C@@H]1O[C@@H](O[C@H]2[C@H](O)[C@@H](O[C@@H]3O[C@H](CO)[C@@H](O)[C@H](O[C@@H]4O[C@H](CO)[C@@H](O)[C@H](O)[C@H]4O)[C@H]3O)[C@H](O[C@H]3CC[C@@]4(C)C(=CC[C@@H]5C4CC[C@@]4(C)C5C[C@@H]5OC6(CC[C@@](C)(CO[C@@H]7O[C@H](CO)[C@@H](O)[C@H](O)[C@H]7O)O6)[C@@H](C)[C@@H]54)C3)O[C@@H]2CO)[C@H](O)[C@H](O)[C@H]1OC1OC(CO)C(O)C(O)C1O (stereo partly specified),max response,HaCat,-1.18%
same,outcome,KB-3-1,inactive
same,max response,NIH3T3,-4.4%
